Measurements published in PubChem BioAssay.
For some assays here: Results with a measured potency or affinity are listed apart. Calls of active or inactive are those of the source.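 The calls were made as follows, unless noted: active = earlier screen potentiator hit that boosts the TRPC4 ion channel at some dose, with a dose response; inactive = no potentiation, no dose response, or not a prior hit.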

What was measured:
[1] = tested on: TRPC4 beta (transient receptor potential cation channel C4), mouse; test: activators of mouse TRPC4 channel, confirmation, cell-based, Fluo4 calcium, HEK293 TRPC4beta/mu-opioid, duplicates, 10 µM (AID 2426;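 active = fluorescence ratio normalized to control raised more than 50% in primary screen plus both repeat runs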); conditions: Fluo4 calcium fluorescence, at 10 µM; hits give high values
[2] = tested on: transient receptor potential cation channel C4 beta (TRPC4), mouse; test: activators of mouse TRPC4 channel, confirmation, cell-based, second round, Fluo4, HEK293 TRPC4beta/mu-opioid, 1 µM (AID 2461;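 active = primary screen active and over 50% activation in each of two duplicate runs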); conditions: Fluo4 calcium fluorescence, at 1 µM; hits give high values
[3] = tested on: TRPC4 (transient receptor potential cation channel C4 beta), mouse; test: positive allosteric modulators of mouse TRPC4, confirmation, cell-based, second round, Fluo-4, HEK293 TRPC4beta/mu-opioid, 1 µM (AID 2554;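 active = primary screen hit whose fluorescence ratio, in both repeats, exceeds the weak agonist control mean by 3 SD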); conditions: DAMGO EC20, Fluo-4 calcium flux, at 1 µM; hits give high values
[4] = tested on: TRPC4 beta (transient receptor potential cation channel C4), mouse; test: positive allosteric modulators of mouse TRPC4, confirmation, cell-based, Fluo-4, HEK293 TRPC4beta/mu-opioid (AID 2555;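 active = primary screen hit whose calcium fluorescence ratio, in both repeats, exceeds the weak agonist control mean by 3 SD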); conditions: DAMGO EC20, Fluo-4 calcium flux, at 10 µM; hits give high values
[5] = biological target: Short transient receptor potential channel 4 (Mus musculus) (UniProt Q9QUQ5); test: inhibitors of mouse TRPC4 channel, confirmation, cell-based, Fluo4, HEK293 TRPC4beta/mu-opioid (AID 2636;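 active = calcium signal cut by more than 3 SD below the full-agonist control yet still positive, in both repeats and the earlier primary screen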); conditions: DAMGO, Fluo4 calcium flux, at 10 µM; hits give high values
Sequence of Short transient receptor potential channel 4 (Mus musculus) (Q9QUQ5 whole entry, looked up): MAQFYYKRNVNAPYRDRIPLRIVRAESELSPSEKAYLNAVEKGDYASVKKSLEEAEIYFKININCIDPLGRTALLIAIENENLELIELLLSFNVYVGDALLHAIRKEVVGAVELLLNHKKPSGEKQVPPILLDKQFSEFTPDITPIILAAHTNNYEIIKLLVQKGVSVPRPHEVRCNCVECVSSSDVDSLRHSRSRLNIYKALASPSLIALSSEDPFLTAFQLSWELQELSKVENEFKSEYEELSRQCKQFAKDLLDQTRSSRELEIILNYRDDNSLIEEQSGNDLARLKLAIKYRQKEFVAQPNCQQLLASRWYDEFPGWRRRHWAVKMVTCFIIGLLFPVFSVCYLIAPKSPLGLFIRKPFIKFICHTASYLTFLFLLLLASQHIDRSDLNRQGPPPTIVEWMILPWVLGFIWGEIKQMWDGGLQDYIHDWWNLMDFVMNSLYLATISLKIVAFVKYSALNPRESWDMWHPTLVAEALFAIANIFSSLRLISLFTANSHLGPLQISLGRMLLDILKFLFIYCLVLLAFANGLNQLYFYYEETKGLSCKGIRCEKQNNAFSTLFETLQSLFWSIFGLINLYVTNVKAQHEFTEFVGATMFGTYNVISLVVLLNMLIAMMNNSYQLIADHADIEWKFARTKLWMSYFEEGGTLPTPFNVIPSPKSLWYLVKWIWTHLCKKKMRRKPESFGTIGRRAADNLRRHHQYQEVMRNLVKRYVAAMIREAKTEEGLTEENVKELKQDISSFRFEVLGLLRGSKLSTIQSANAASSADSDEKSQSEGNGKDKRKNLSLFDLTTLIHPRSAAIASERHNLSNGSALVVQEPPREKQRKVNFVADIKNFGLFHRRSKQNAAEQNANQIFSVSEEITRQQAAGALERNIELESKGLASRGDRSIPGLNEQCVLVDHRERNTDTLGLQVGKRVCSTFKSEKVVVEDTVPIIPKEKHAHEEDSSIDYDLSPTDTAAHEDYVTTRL

[6] = biological target: Short transient receptor potential channel 4 (Mus musculus) (UniProt Q9QUQ5); test: inhibitors of mouse TRPC4 channel, confirmation, cell-based, second round, Fluo4, HEK293 TRPC4beta/mu-opioid, 1 µM (AID 2637;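 active = calcium signal ratio cut to more than 3 SD under the fully stimulated control mean yet still positive, in both repeats and the primary screen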;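 as to inhibition: percent of integrated ratio relative to wells lacking test compound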); conditions: Fluo4 calcium flux, DAMGO, at 1 µM; hits give high values
[7] = biological target: Short transient receptor potential channel 4 (Mus musculus) (UniProt Q9QUQ5); test: mouse TRPC4 channel activators, dose response, cell-based, HEK293 TRPC4/mu-opioid, Fluo-4 calcium (AID 434937;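 active = primary screen activator hit with a dose response curve and TRPC4 channel activation at any tested dose; inactive = no activation, no dose response, or not a primary hit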)
[8] = biological target: Short transient receptor potential channel 4 (Mus musculus) (UniProt Q9QUQ5); test: TRPC4 positive allosteric modulators, dose response, cell-based, HEK293 TRPC4/mu-opioid, Fluo-4 calcium, EC20 DAMGO (AID 434941);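 also: calcium entry triggered by an EC20 dose of DAMGO at the co-expressed mu-opioid receptor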
[9] = biological target: Short transient receptor potential channel 6 (Mus musculus) (UniProt Q61143); test: inhibition of mouse TRPC6 channel, confirmation, selectivity assay for TRPC4 inhibitor project, cell-based, HEK293, membrane potential dye, duplicate (AID 434948;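 active = active in primary screen and both duplicates, each dropping signal beyond three positive-control SD with fluorescence still positive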); conditions: HEK293 TRPC6, membrane potential dye fluorescence, at 10 µM, stimulated with maximal-effect acetylcholine; hits give high values
Sequence of Short transient receptor potential channel 6 (Mus musculus) (Q61143 whole entry, looked up): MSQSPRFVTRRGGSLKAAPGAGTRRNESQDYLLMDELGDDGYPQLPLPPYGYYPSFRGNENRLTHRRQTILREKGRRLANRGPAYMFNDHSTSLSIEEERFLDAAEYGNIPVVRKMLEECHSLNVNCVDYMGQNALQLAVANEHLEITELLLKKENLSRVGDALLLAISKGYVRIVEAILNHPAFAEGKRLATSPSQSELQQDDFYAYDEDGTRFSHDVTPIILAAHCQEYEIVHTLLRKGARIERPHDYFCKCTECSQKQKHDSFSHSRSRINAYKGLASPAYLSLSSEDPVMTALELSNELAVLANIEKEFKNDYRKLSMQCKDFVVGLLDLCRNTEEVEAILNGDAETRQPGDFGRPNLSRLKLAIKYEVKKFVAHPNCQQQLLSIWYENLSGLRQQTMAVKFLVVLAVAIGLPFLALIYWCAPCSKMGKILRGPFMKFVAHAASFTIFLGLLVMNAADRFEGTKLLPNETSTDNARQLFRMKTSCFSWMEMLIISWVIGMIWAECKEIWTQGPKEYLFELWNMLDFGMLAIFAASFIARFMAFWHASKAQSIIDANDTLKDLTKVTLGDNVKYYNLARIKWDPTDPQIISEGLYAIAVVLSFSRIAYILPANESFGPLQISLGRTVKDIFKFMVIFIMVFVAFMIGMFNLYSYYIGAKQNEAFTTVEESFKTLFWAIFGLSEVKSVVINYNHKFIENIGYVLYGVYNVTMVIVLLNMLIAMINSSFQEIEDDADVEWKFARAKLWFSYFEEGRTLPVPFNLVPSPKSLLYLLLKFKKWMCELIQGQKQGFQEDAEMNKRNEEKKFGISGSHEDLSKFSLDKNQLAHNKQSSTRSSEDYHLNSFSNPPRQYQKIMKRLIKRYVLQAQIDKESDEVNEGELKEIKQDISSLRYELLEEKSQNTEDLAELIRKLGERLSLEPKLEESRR

[10] = biological target: Short transient receptor potential channel 6 (Mus musculus) (UniProt Q61143); test: activation of mouse TRPC6 channel, confirmation, selectivity assay for TRPC4 activator project, cell-based, HEK293, membrane potential dye, duplicate (AID 434950;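 active = membrane potential signal rise above negative control mean plus 3 SD in both duplicates, also active in the earlier TRPC4 screen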); conditions: HEK293 TRPC6, membrane potential fluorescence, at 10 µM; hits give high values
[11] = biological target: Short transient receptor potential channel 6 (Mus musculus) (UniProt Q61143); test: TRPC6 potentiation by TRPC4 potentiator hits, confirmation, selectivity assay for TRPC4 potentiator project, HEK293 cells, membrane potential dye, duplicate (AID 434952;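 active = compound raising the membrane signal above positive-control mean plus 3 SD in both repeats, and a primary screen hit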); conditions: HEK293 TRPC6, membrane potential dye fluorescence, at 10 µM, maximal acetylcholine added after compound; hits give high values
[12] = biological target: Short transient receptor potential channel 4 (Mus musculus) (UniProt Q9QUQ5); test: calcium flux activators in TRPC4/5HT1a cells, counter-screen for TRPC4 activator project, cell-based, second counter screen, HEK293 TRPC4/5HT1a, Fluo-4 (AID 434977;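 active = calcium signal rise above buffer-control mean plus 5 SD in both duplicates, and also a hit in the primary screen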); conditions: Fluo-4 calcium flux, at 10 µM; hits give high values
[13] = calcium flux inhibitors in TRPC4/5HT1a cells, confirmation, counter-screen for TRPC4 inhibitor project, cell-based, second counter screen, HEK293 TRPC4/5HT1a, Fluo-4 (AID 434978;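 active = primary screen active whose calcium signal fell more than 3 SD beyond the full-serotonin control mean in both duplicate plates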;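 as to outcome: serotonin given first at submaximal then at maximal dose after compound preincubation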); conditions: Fluo-4 calcium flux, at 10 µM, serotonin added to trigger calcium flux; hits give high values
[14] = tested on: TRPC4 (mouse), co-expressed with 5HT1a in HEK293; test: calcium flux potentiators in TRPC4/5HT1a cells, confirmation, counter-screen for TRPC4 potentiator project, cell-based, second counter screen, HEK293 TRPC4/5HT1a, Fluo-4 (AID 434979;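 active = signal rise over 3 SD above mean of control wells given weak agonist, in both repeats and first screen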); conditions: Fluo-4 calcium flux, at 10 µM, serotonin added at its EC20 dose; hits give high values
[15] = calcium flux activation in mu-opioid HEK293 cells, confirmation, counter-screen for TRPC4 activator project, cell-based, HEK293 mu-opioid receptor line (AID 449723;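 active = hit in primary screen, with calcium signal over 5 SD above buffer well mean in both duplicates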;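 also: counter screen cells carry the mu-opioid receptor alone and lack TRPC4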); conditions: Fluo-4 calcium fluorescence, at 10 µM; hits give high values
[16] = calcium flux enhancement in mu-opioid HEK293 cells, confirmation, counter-screen for TRPC4 allosteric potentiator project, cell-based, HEK293 mu-opioid receptor line (AID 449724;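 active = calcium signal rise more than 3 SD above the low-dose agonist control mean, in both duplicate plates and the primary screen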); conditions: Fluo-4 calcium flux, at 10 µM, compound added before EC20 DAMGO stimulus; hits give high values

Compound | outcome [1] | outcome [2] | outcome [3] | outcome [4] | inhibition [5] | outcome [6] | outcome [7] | outcome [8] | outcome [9] | outcome [10] | outcome [11] | outcome [12] | inhibition [13] | outcome [14] | outcome [15] | outcome [16] | outcome [5] | outcome [13] | inhibition [6] | inhibition [9]
OCC1(Cc2ccccc2)CCN(Cc2ccc(C(F)(F)F)cc2)CC1 | inactive | inactive | inactive | inactive | 91% (active) | inactive | inactive | inactive | inactive | inactive | inactive | inactive | 23.3% (active) | inactive | inactive | inactive |  |  |  | 
CCOc1ccccc1CN1CCN(Cc2cccc3nonc23)CC1CCO (centres undefined) | inactive | inactive | inactive | inactive |  | inactive | inactive | inactive | inactive | inactive | inactive | inactive |  | inactive | inactive | inactive | inactive | inactive |  | 
COc1cccc(O)c1CN1CCCC(C(=O)c2cccc(C(F)(F)F)c2)C1 (centres undefined) | inactive | inactive | inactive | inactive | 70% (active) | inactive | inactive | inactive | inactive | inactive | inactive | inactive | 34.3% (active) | inactive | inactive | inactive |  |  |  | 
Oc1c(CN2CCCCC2)cc(Br)c2cccnc12 | inactive | inactive | inactive | inactive | 93% (active) | inactive | inactive | inactive | inactive | inactive | inactive | inactive | 4.44% (active) | inactive | inactive | inactive |  |  |  | 
CC1CCCN(CCCN2C(=O)C3C(C(=O)Nc4ccc(Cl)cc4)C4C=CC3(O4)C2C(=O)NC2CCCCC2)C1 (centres undefined) | inactive | inactive | inactive | inactive | 97% (active) |  | inactive | inactive | inactive | inactive | inactive | inactive | 26.1% (active) | inactive | inactive | inactive |  |  | 63% (active) | 
CCCCCN1C2=NCCN2c2ccccc21 | inactive | inactive | inactive | inactive | 94% (active) |  | inactive | inactive | inactive | inactive | inactive | inactive | 25.1% (active) | inactive | inactive | inactive |  |  | 70% (active) | 
COc1ccc(OC)c(Nc2cc(-c3ccccc3)nc(N)n2)c1 | inactive | inactive | inactive | inactive | 100% (active) |  | inactive | inactive |  | inactive | inactive | inactive | 37.9% (active) | inactive | inactive | inactive |  |  | 49% (active) | 55.5% (active)
COc1ccc(Nc2nc(NCC3CCCO3)c3ccccc3n2)c(OC)c1 (centres undefined) | inactive | inactive | inactive | inactive | 93% (active) |  | inactive | inactive |  | inactive | inactive | inactive | 41.4% (active) | inactive | inactive | inactive |  |  | 50% (active) | 5.5% (active)
Cc1cccc(N(Cc2ccccc2)C(=O)CSC(C)C(=O)Nc2cc(C)on2)c1 (centres undefined) | inactive | inactive | inactive | inactive | 91% (active) | inactive | inactive | inactive | inactive | inactive | inactive | inactive | 31.4% (active) | inactive | inactive | inactive |  |  |  | 
c1ccc(Cn2c(CN3CCCC3)nc3ccccc32)cc1 | inactive | inactive | inactive | inactive | 96% (active) |  | inactive | inactive | inactive | inactive | inactive | inactive | 18% (active) | inactive | inactive | inactive |  |  | 67% (active) | 
N#Cc1c(N)sc2c1CCCCCC2 | inactive | inactive | inactive | inactive | 94% (active) |  | inactive | inactive | inactive | inactive | inactive | inactive | 32.3% (active) | inactive | inactive | inactive |  |  | 44% (active) | 
COc1cccc(NC(=O)CCC(=O)N2CC(C)Oc3ccc(C)cc32)c1 (centres undefined) | inactive | inactive | inactive | inactive | 85% (active) | inactive | inactive | inactive | inactive | inactive | inactive | inactive | 42.1% (active) | inactive | inactive | inactive |  |  |  | 
O=C(CN1CCCCC1)N1c2ccccc2Oc2ccccc21 | inactive | inactive | inactive | inactive | 95% (active) | inactive | inactive | inactive | inactive | inactive | inactive | inactive | 9.39% (active) | inactive | inactive | inactive |  |  |  | 
Cc1ccccc1N(C(=O)c1snc(C(N)=O)c1N)C(C(=O)NC1CCCC1)c1ccco1 (centres undefined) | inactive | inactive | inactive | inactive | 78% (active) | inactive | inactive | inactive | inactive | inactive | inactive | inactive | 37% (active) | inactive | inactive | inactive |  |  |  | 
